# Experimental data reported in PubChem BioAssay (NCI).
# The panel holds about 83,000 compounds, 20% with a hit somewhere; the sample as a whole holds those more often.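 The endpoint reported here, percent growth, reads 100 for growth as untreated, 0 for no net growth and -100 for all cells dead.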 Values without a mark were called inactive. The source made the active and inactive calls. How the source made its calls: active means growth percent below 10; inactive means the rest.
# System: U251 CNS
# Experiment: NCI-60 one-dose screen, 48 h (100 = growth as untreated, 0 = no growth, -100 = all killed)
# Details: 10 µM unless noted
row,Structure (SMILES),growth
1,CN1CC=C(c2cc(NC(=O)Nc3ccc(Oc4ccnc(NC(=O)C5CC5)c4)c(F)c3)cc(C(F)(F)F)c2)CC1,-1.77% (active)
2,COc1ccc(C(=O)c2cc(OC)c(C)c(OC)c2)cc1OC(=O)CCl,17.1%
3,NC(=O)C(O)(c1ccccc1)c1ccccc1,101%
4,CCOC(=O)C(=Cc1c(-c2ccccc2)[nH]c2ccccc12)C(=O)OCC,52.9%
5,C=C(C)[C@@H]1CC[C@]2(C(=O)OCCCC[P+](c3ccccc3)(c3ccccc3)c3ccccc3)CC[C@]3(C)[C@H](CC[C@@H]4[C@@]5(C)CC[C@H](OC(=O)C(Cl)Cl)C(C)(C)[C@@H]5CC[C@]43C)[C@@H]12,-37.1% (active)
6,CC(=O)Nc1ccc2c(c1)Cc1cc(F)ccc1-2,95.5%
7,Cc1nccc2c3ccc(OCc4cn(-c5ccccc5)nn4)cc3n(CCCc3ccccc3)c12,76.8%
8,N#Cc1c(NC(=O)c2cccs2)[n+]([O-])c2cc(C(F)(F)F)ccc2[n+]1[O-],104%
9,O=C(Nc1ccccc1)NS(=O)(=O)c1c[nH]c(=S)[nH]c1=O,93.3%
10,O=C(CSC(=S)N1CCCCC1)Nc1ccccc1,97.6%
11,COc1ccccc1-c1ccc2nc(NC(=O)Nc3cc(C(F)(F)F)cc(C(F)(F)F)c3)sc2c1,12.5%
12,Cc1cc(Cl)cc(CN(Cc2ccccc2)Cc2c(O)ccc3ccccc23)c1O,98.5%
13,Cn1cc(-c2ccc3c(c2)ncn3-c2ccc(CC(=O)Nc3cc(C(C)(C)C)on3)cc2)cn1,31.3%
14,COc1ccc2nc(-c3ccc(Cl)cc3)cc(C(=O)N3N=C(c4ccc(N)cc4)CC3c3ccccc3)c2c1 (centres undefined),50.7%
15,COc1cc(C(=O)Nc2cc(O)c(C/C=C(\C)CCC=C(C)C)c(O)c2)cc2c1O[C@]1(C)CC[C@@H](O)C(C)(C)[C@H]1C2,6.63% (active)
16,C=C(C)[C@@H]1CC[C@]2(C(=O)NCCCO)CC[C@]3(C)[C@H](CC[C@@H]4[C@@]5(C)CCCNC(C)(C)[C@@H]5CC[C@]43C)[C@@H]12,53.7%
17,Nc1ccc2c(c1)C(=O)C(=O)c1c-2nc2ccccn12,9.14% (active)
18,CC(C)NS(=O)(=O)c1cccc(-c2ccc3c(=O)n(CCCN)c4c(c3c2)C(=O)c2ccccc2-4)c1,104%
19,CCSc1nc(Cl)c(C#N)c(-c2ccc(F)cc2)n1,91.6%

row,Structure (SMILES),growth
1,COc1ccc(-c2[nH]c3ccc(OC)cc3c2C=C(C#N)C#N)cc1,35.7%
2,OCCNc1nc(NCCO)nc(Nc2ccc(C3=NN(c4cc(Cl)cc(Cl)c4)C(c4ccccc4)C3)cc2)n1 (centres undefined),27.2%
3,COc1ccc2[nH]c(=O)c(/C=C/C(=O)c3ccccc3OC)cc2c1,5.14% (active)
4,CC(=O)Nc1nc2c(c(N)c1C#N)C(c1cccc(Cl)c1)C1=C(CCCC1=O)N2c1sc2c(c1C#N)CCCC2 (centres undefined),42.3%
5,C#C[C@@]1(O)[C@@H](CO)O[C@@H](n2cnc3c(-c4ccccc4)ncnc32)[C@@H]1O,104%
6,COc1cc(-c2cn(-c3ccc(Cl)c(Cl)c3)c(=O)[nH]2)cc(OC)c1OC,95.6%
7,Nc1ccc(C2=NN(C(=O)c3cc(-c4ccc(Cl)cc4)nc4ccccc34)C(c3ccccc3)C2)cc1 (centres undefined),40.1%
8,Cc1c(Cl)cccc1NC(=O)c1sc2nc3c(cc2c1N)COCC3,22.6%
9,CC1CCN(CCCCCOc2ccc3oc4ccccc4c(=O)c3c2)CC1,67.5%
10,O=S(=O)(Nc1nccs1)c1ccc(Nc2nc(-c3ccncc3)cs2)cc1,95.2%
11,N#Cc1c(-c2ccc(F)cc2)nc(N/N=C/c2cccc(O)c2)nc1N1CCOCC1,73.5%
12,COc1cc(-c2csc(NC(=O)Nc3cc(Cl)cc(Cl)c3)n2)cc(OC)c1OC,-80.1% (active)
13,COc1ccc(C(=O)c2cc(F)c(F)c(OC)c2F)cc1OC(=O)CCl,31.3%
14,Cc1c(Cl)cccc1NC(=O)c1sc2nc3c(cc2c1N)CCCCCC3,15.7%
15,C#C[C@@]1(O)[C@@H](CO)O[C@@H](n2cc(-c3ccco3)c3c(N)ncnc32)[C@@H]1O,81.8%
16,COc1cc(/C=C/C(=O)c2ccc(NC(=O)CSc3nnc(-c4cc(OC)c(OC)c(OC)c4)n3-c3ccccc3)cc2)cc(OC)c1OC,-8.68% (active)
17,COc1ccccc1C(=O)/C=C/c1cc2cccc(OC)c2[nH]c1=O,-55.7% (active)
18,CN1C(=O)c2cc(Cl)nc3c(NC(=O)c4cccc(Cl)c4)c(Cl)c(NC(=O)c4cccc(Cl)c4)c1c23,-68.4% (active)

# System: PC-3 prostate
# Experiment: as above
# Details: 10 µM unless noted
row,Structure (SMILES),growth
1,CN1CC=C(c2cc(NC(=O)Nc3ccc(Oc4ccnc(NC(=O)C5CC5)c4)c(F)c3)cc(C(F)(F)F)c2)CC1,3.71% (active)
2,COc1ccc(C(=O)c2cc(OC)c(C)c(OC)c2)cc1OC(=O)CCl,13.4%
3,NC(=O)C(O)(c1ccccc1)c1ccccc1,87.3%
4,CCOC(=O)C(=Cc1c(-c2ccccc2)[nH]c2ccccc12)C(=O)OCC,-16% (active)
5,C=C(C)[C@@H]1CC[C@]2(C(=O)OCCCC[P+](c3ccccc3)(c3ccccc3)c3ccccc3)CC[C@]3(C)[C@H](CC[C@@H]4[C@@]5(C)CC[C@H](OC(=O)C(Cl)Cl)C(C)(C)[C@@H]5CC[C@]43C)[C@@H]12,-26.2% (active)
6,CC(=O)Nc1ccc2c(c1)Cc1cc(F)ccc1-2,95.5%
7,Cc1nccc2c3ccc(OCc4cn(-c5ccccc5)nn4)cc3n(CCCc3ccccc3)c12,65.1%
8,N#Cc1c(NC(=O)c2cccs2)[n+]([O-])c2cc(C(F)(F)F)ccc2[n+]1[O-],65.1%
9,O=C(Nc1ccccc1)NS(=O)(=O)c1c[nH]c(=S)[nH]c1=O,100%
10,O=C(CSC(=S)N1CCCCC1)Nc1ccccc1,92.6%
11,COc1ccccc1-c1ccc2nc(NC(=O)Nc3cc(C(F)(F)F)cc(C(F)(F)F)c3)sc2c1,13.5%
12,Cc1cc(Cl)cc(CN(Cc2ccccc2)Cc2c(O)ccc3ccccc23)c1O,88.5%
13,Cn1cc(-c2ccc3c(c2)ncn3-c2ccc(CC(=O)Nc3cc(C(C)(C)C)on3)cc2)cn1,43.5%
14,COc1ccc2nc(-c3ccc(Cl)cc3)cc(C(=O)N3N=C(c4ccc(N)cc4)CC3c3ccccc3)c2c1 (centres undefined),35.9%
15,COc1cc(C(=O)Nc2cc(O)c(C/C=C(\C)CCC=C(C)C)c(O)c2)cc2c1O[C@]1(C)CC[C@@H](O)C(C)(C)[C@H]1C2,18.1%
16,C=C(C)[C@@H]1CC[C@]2(C(=O)NCCCO)CC[C@]3(C)[C@H](CC[C@@H]4[C@@]5(C)CCCNC(C)(C)[C@@H]5CC[C@]43C)[C@@H]12,49.2%
17,Nc1ccc2c(c1)C(=O)C(=O)c1c-2nc2ccccn12,24%
18,CC(C)NS(=O)(=O)c1cccc(-c2ccc3c(=O)n(CCCN)c4c(c3c2)C(=O)c2ccccc2-4)c1,102%
19,CCSc1nc(Cl)c(C#N)c(-c2ccc(F)cc2)n1,98.9%

row,Structure (SMILES),growth
1,COc1ccc(-c2[nH]c3ccc(OC)cc3c2C=C(C#N)C#N)cc1,21.7%
2,OCCNc1nc(NCCO)nc(Nc2ccc(C3=NN(c4cc(Cl)cc(Cl)c4)C(c4ccccc4)C3)cc2)n1 (centres undefined),24.5%
3,COc1ccc2[nH]c(=O)c(/C=C/C(=O)c3ccccc3OC)cc2c1,22.1%
4,CC(=O)Nc1nc2c(c(N)c1C#N)C(c1cccc(Cl)c1)C1=C(CCCC1=O)N2c1sc2c(c1C#N)CCCC2 (centres undefined),20.8%
5,C#C[C@@]1(O)[C@@H](CO)O[C@@H](n2cnc3c(-c4ccccc4)ncnc32)[C@@H]1O,95.5%
6,COc1cc(-c2cn(-c3ccc(Cl)c(Cl)c3)c(=O)[nH]2)cc(OC)c1OC,104%
7,Nc1ccc(C2=NN(C(=O)c3cc(-c4ccc(Cl)cc4)nc4ccccc34)C(c3ccccc3)C2)cc1 (centres undefined),26.8%
8,Cc1c(Cl)cccc1NC(=O)c1sc2nc3c(cc2c1N)COCC3,30.3%
9,CC1CCN(CCCCCOc2ccc3oc4ccccc4c(=O)c3c2)CC1,80.8%
10,O=S(=O)(Nc1nccs1)c1ccc(Nc2nc(-c3ccncc3)cs2)cc1,96.8%
11,N#Cc1c(-c2ccc(F)cc2)nc(N/N=C/c2cccc(O)c2)nc1N1CCOCC1,72.7%
12,COc1cc(-c2csc(NC(=O)Nc3cc(Cl)cc(Cl)c3)n2)cc(OC)c1OC,10.7%
13,COc1ccc(C(=O)c2cc(F)c(F)c(OC)c2F)cc1OC(=O)CCl,38.4%
14,Cc1c(Cl)cccc1NC(=O)c1sc2nc3c(cc2c1N)CCCCCC3,32.9%
15,C#C[C@@]1(O)[C@@H](CO)O[C@@H](n2cc(-c3ccco3)c3c(N)ncnc32)[C@@H]1O,49.1%
16,COc1cc(/C=C/C(=O)c2ccc(NC(=O)CSc3nnc(-c4cc(OC)c(OC)c(OC)c4)n3-c3ccccc3)cc2)cc(OC)c1OC,28%
17,COc1ccccc1C(=O)/C=C/c1cc2cccc(OC)c2[nH]c1=O,31.1%
18,CN1C(=O)c2cc(Cl)nc3c(NC(=O)c4cccc(Cl)c4)c(Cl)c(NC(=O)c4cccc(Cl)c4)c1c23,-45.5% (active)
